Our source for the composite z-score and z-score values is PubChem BioAssay.

Assay [1] in a line: small molecules captured by biotinylated probe aFSTL3 – biochemical, small-molecule microarray, fluorescence 635/667, stem cell growth factor project, primary screen (AID 1064).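 Note: measures binding of the biotinylated anti-FSTL3 antibody to printed compounds.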 The settings on record: higher = more signal.
Assay [2] is described as follows: binders from COS7 lysate, DM2A8 probe, primary screen, torsin A project, cell lysate, small-molecule microarray, fluorescence 635/667 (AID 1065). The settings on record: higher = more signal, COS7 lysate expressing mutant human TOR1A.
The nature of assay [3]: small molecules captured by biotinylated probe aFGF2 – biochemical, small-molecule microarray, fluorescence 635/667, stem cell growth factor project, primary screen (AID 1067).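 Note: measures binding of biotinylated aFGF2 protein to printed compounds on slides; z-score merges feature fluorescence and signal-to-noise across triplicate slides.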 The settings on record: higher = more signal.
A short description of assay [4]: small molecules captured by biotinylated probe aFGF10 – biochemical, small-molecule microarray, fluorescence 635/667, stem cell growth factor project, primary screen (AID 1071).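 Note: score merges 667 nm spot intensity and signal to noise from triplicate slides.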 The settings on record: higher = more signal.
Assay [5] concerns the target Neurogenic locus notch homolog protein 2 (Homo sapiens) (UniProt Q04721). As to the kind of experiment: small molecules binding Notch2 protein – biochemical, small-molecule microarray, 635 nm fluorescence, stem cell growth factors, primary screen (AID 1073). The note with it: higher = more signal.
Assay [6] deals with Pro-neuregulin-1, membrane-bound isoform (Homo sapiens) (UniProt Q02297). Put plainly: small molecules binding neuregulin-1 protein – biochemical, small-molecule microarray, fluorescence 635/667, psychiatric disease protein project, primary screen (AID 1075).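 Note: score combines 667 nm spot fluorescence with signal to noise.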 The settings on record: NRG1 binding, 635 nm fluorescence, higher = more signal.
Chain of Pro-neuregulin-1, membrane-bound isoform (Homo sapiens) (Q02297 whole entry, looked up, the tested form may be a part, canonical isoform): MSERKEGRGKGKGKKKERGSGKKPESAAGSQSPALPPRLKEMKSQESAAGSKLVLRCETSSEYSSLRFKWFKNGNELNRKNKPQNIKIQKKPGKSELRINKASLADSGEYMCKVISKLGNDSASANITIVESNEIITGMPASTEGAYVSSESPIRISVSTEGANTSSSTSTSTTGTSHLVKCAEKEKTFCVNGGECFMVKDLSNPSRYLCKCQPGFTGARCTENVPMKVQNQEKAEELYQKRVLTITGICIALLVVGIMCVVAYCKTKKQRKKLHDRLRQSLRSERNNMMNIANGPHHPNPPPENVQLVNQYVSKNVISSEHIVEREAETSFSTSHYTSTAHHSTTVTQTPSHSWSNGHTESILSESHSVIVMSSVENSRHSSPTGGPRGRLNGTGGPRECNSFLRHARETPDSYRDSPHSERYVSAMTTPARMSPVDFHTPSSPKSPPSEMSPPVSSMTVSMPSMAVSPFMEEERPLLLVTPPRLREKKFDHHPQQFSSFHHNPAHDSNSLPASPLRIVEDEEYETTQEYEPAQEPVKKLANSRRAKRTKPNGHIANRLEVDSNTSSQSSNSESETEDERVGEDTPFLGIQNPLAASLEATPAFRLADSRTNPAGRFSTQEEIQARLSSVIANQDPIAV
In assay [7] the test system is Neuregulin-1 EGF-like domain. Put plainly: small molecules binding NRG1 EGF domain – biochemical, small-molecule microarray, 635 nm fluorescence, primary screen (AID 1081).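 Note: binding of the protein to compounds printed on small-molecule microarray slides.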 The settings on record: higher = more signal.
A short description of assay [8]: FRG1 expression reporter modulators in myotubes – cell-based, C2C12 myotubes, firefly/Renilla luciferase, luminescence, FRG1 inhibition for FSHD, primary screen (AID 1084). The settings on record: FRG1 promoter luciferase, higher = more signal, called active from +8 up or from −8 down.
Assay [9] can be described thus: small molecules captured by biotinylated probe aFST – biochemical, small-molecule microarray, fluorescence 635/667, stem cell growth factor project, primary screen (AID 1086).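 Note: score merges 667 nm fluorescence with signal-to-noise of each printed compound spot.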 The note with it: higher = more signal.
Assay [10] can be described thus: binders of probe aHhip on microarray, primary screen, stem cell growth factor project, biochemical, small-molecule microarray, fluorescence 635/667 (AID 1087).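 Note: score merges spot fluorescence at 667nm with spot signal to noise ratio.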 The settings on record: higher = more signal.
Assay [11] has as its system PRMT1 (protein arginine N-methyltransferase 1). As to the kind of experiment: small molecules binding arginine methyltransferase PRMT1 – biochemical, small-molecule microarray, 635 nm fluorescence, primary screen (AID 1088).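 Note: binding of Prmt1 protein to compounds spotted on small-molecule microarray slides.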 The note with it: higher = more signal.
Assay [12] in a line: growth effects on S. cerevisiae YJM789 – YJM789 clinical isolate, OD600, 24 h, basal, primary screen (AID 1089).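 Note: growth of clinical yeast isolate S. cerevisiae YJM 789 seeded 1000 cells per well; test concentration not given here.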 The settings on record: higher = more signal, called active from +8 up or from −8 down.
A short description of assay [13]: S. pombe growth modifiers, basal conditions – strain 972, OD600, 24 h, no modulator, primary screen (AID 1090).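 Note: basal condition with compound alone and no growth modifier present; test concentration not given here.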 The note with it: S. pombe 972 growth, higher = more signal, called active from +8 up or from −8 down.
Assay [14] can be described thus: budding yeast growth modifiers under rapamycin – strain BY4716, OD600, 96 h, primary screen (AID 1091). Note: test concentration not given here. The note with it: S. cerevisiae BY4716 + rapamycin, higher = more signal, called active from +8 up or from −8 down.
Assay [15] deals with Torsin-1A-interacting protein 2 (Homo sapiens) (UniProt Q8NFQ8). Put plainly: small molecules binding lysate-expressed LULL1 – cell lysate, human LULL1 lysate, 635/667 nm fluorescence, primary screen (AID 1092).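 Note: score merges per-feature 667 nm fluorescence with signal-to-noise.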 The note with it: small-molecule microarray, hLULL1 lysate binding, 635 nm fluorescence; higher = more signal.
Chain of Torsin-1A-interacting protein 2 (Homo sapiens) (Q8NFQ8 whole entry, looked up): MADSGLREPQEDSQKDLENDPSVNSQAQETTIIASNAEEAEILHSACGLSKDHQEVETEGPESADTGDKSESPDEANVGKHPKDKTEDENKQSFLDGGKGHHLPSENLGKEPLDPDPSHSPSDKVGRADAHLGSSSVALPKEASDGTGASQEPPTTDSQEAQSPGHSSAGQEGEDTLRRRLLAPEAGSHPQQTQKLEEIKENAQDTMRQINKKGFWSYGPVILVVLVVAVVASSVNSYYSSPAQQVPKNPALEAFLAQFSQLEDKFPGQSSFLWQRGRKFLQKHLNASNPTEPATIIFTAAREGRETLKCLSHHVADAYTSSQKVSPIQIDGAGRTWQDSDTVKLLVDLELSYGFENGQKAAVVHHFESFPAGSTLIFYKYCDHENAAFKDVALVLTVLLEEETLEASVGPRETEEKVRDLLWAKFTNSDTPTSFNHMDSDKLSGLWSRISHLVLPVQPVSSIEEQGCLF
Assay [16] is described as follows: optical density change of DRC41 E. coli – strain DRC41, OD650, 24 h, E. coli filamentation project, primary screen (AID 1093).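 Note: MC1000 strain lacking acrAB efflux and sulA so SOS filamentation is blocked; test concentration not given here.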 The settings on record: E. coli DRC41 growth, higher = more signal, called active from +8 up or from −8 down.
The nature of assay [17]: probe aLefty2 binding to arrayed compounds – biochemical, biotinylated probe, 635/667 nm fluorescence, primary screen (AID 1094).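 Note: score merges spot fluorescence near 667 nm with spot signal-to-noise ratio.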 The note with it: small-molecule microarray, higher = more signal.
Assay [18] deals with Noggin (protein binding on small-molecule microarray). As to the kind of experiment: small molecules binding Noggin protein – biochemical, 635/667 nm fluorescence, primary screen (AID 1095).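 Note: score merges 667 nm feature fluorescence with signal to noise over triplicate slides.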 The settings on record: 635 nm fluorescence, higher = more signal.
Assay [19] addresses Neurogenic locus notch homolog protein 3 (Homo sapiens) (UniProt Q9UM47). As to the kind of experiment: small molecules binding NOTCH3 protein – biochemical, 635/667 nm fluorescence, primary screen (AID 1096). The settings on record: small-molecule microarray, 635 nm fluorescence, higher = more signal.
Assay [20] is described as follows: probe aEGFR binding to arrayed compounds – biochemical, biotinylated probe, 635/667 nm fluorescence, primary screen (AID 1097).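 Note: probe is a biotinylated anti-EGFR antibody binding compounds printed on slides; score combines fluorescence near 667 nm and signal to noise of each spot.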 The note with it: small-molecule microarray, higher = more signal.

The source made the active and inactive calls.

Chain of Neurogenic locus notch homolog protein 3 (Homo sapiens) (Q9UM47 whole entry, looked up): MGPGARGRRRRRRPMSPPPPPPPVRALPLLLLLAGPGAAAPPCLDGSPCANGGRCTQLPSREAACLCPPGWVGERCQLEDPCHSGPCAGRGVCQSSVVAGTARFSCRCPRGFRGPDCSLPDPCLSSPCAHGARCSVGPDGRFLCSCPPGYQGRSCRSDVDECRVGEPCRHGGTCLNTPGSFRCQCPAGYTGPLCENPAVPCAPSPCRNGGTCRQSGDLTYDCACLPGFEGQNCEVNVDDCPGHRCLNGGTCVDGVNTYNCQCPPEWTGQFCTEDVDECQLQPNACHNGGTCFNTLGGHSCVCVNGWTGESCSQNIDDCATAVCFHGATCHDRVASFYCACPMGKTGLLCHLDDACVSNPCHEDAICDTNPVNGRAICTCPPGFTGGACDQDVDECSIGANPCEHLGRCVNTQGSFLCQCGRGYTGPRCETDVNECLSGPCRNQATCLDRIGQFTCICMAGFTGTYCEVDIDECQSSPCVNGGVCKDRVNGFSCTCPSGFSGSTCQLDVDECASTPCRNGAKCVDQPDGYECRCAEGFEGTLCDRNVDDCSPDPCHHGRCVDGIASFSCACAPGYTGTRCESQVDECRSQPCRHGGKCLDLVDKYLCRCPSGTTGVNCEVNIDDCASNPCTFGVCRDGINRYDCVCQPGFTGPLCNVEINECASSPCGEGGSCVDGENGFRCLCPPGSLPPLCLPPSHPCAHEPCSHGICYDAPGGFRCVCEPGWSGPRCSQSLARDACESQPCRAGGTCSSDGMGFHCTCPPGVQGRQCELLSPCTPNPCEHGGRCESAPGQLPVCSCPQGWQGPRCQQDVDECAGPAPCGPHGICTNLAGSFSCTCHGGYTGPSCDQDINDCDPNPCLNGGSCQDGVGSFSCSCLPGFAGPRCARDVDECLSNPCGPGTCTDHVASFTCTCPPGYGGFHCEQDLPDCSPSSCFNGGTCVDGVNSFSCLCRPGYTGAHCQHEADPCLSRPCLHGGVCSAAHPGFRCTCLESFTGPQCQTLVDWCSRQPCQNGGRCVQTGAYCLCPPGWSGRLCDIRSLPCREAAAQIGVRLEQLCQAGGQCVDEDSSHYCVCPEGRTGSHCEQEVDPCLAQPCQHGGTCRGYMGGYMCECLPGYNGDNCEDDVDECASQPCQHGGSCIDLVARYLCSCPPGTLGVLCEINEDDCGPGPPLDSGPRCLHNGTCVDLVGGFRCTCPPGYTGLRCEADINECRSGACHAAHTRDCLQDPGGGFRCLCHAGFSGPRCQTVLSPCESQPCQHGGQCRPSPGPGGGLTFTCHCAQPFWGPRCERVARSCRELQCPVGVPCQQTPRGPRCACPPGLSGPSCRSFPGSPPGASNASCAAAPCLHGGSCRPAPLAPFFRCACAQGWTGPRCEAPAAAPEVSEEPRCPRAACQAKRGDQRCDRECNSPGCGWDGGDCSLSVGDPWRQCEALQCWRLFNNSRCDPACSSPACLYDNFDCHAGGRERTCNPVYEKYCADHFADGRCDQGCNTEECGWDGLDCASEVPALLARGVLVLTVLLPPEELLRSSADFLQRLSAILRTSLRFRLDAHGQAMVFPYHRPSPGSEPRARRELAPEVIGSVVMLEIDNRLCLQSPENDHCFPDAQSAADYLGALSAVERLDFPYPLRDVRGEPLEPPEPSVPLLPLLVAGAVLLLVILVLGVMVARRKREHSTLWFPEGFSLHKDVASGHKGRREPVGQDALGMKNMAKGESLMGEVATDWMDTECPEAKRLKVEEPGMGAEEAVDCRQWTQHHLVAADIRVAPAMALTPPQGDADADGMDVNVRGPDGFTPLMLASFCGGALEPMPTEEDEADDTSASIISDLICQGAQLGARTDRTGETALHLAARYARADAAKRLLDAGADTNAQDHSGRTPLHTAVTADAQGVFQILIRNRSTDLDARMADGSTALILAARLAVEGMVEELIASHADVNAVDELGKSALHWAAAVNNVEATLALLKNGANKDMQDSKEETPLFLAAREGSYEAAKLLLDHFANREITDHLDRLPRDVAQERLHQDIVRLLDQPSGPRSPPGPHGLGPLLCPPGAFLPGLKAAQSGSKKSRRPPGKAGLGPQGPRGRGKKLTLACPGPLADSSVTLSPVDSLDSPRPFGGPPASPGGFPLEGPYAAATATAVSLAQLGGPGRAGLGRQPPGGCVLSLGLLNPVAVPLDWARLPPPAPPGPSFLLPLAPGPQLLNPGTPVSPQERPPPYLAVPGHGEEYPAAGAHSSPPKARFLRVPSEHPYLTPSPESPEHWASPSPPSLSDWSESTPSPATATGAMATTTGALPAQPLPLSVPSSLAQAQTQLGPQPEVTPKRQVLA

Turning to `C=CC[C@]1(C(=O)NCC(O)CO)N=C(c2ccc(OCCCO)cc2)O[C@H]1c1ccccc1CN=[N+]=[N-]` (stereo not given in full), the composite z-score in [1] was 1; in [2] it was 1.23; in [3], -0.0316; in assay [4], 0.36; in assay [5], -0.757; in assay [6] it was 0.323. Further, the composite z-score amounted to 1.23 in assay [7]; 0.267 in assay [9]; 0.189 in assay [10]; 1.01 in assay [11]; 3.51 in assay [15]; 0.239 in assay [17]. The composite z-score is -0.62 in assay [18], -0.922 in [19] and -0.0828 in [20]. In addition, the z-score in assay [8] is -0.27 (inactive); in [12], -0.0604 (inactive); in [13], -0.234 (inactive); in [14] it was -0.83 (inactive); in assay [16], 0.384 (inactive).

For the compound `CC1C2C(CCCO)=CC(C3C(=O)N(C)C(=O)C23)N1Cc1cccc(OC(F)(F)F)c1` (stereo not given), the composite z-score was -0.0014 in assay [1]; 0.289 in assay [2]; 0.0653 in [3]; 0.647 in [4]; 0.929 in [5]; 2.04 in assay [6]. Further, the composite z-score was found to be 1.37 in assay [7]; 0.155 in [9]; 0.289 in assay [10]; 1.53 in assay [11]; 3.13 in assay [15]; 0.156 in assay [17]. Further, the composite z-score in assay [18] amounted to 0.148; in assay [19], 0.769; in [20] it was 0.1. Further, the z-score in [8] was 0.0511 (inactive); in assay [12], 0.573 (inactive); in [13] it was -0.951 (inactive); in assay [14] it was 1.61 (inactive); in assay [16], 0.964 (inactive).

Regarding `COC(=O)[C@@]1(Cc2ccccc2)[C@H]2c3cc(C(=O)N(C)C)n(CCF)c3C[C@H]2CN1C(=O)c1ccccc1`, the composite z-score came out at 1.57 in assay [1]; 2.12 in [2]; 0.181 in assay [3]; 0.103 in [4]; 1.31 in [5]; 2.17 in [6]. The composite z-score is 0.592 in assay [7]; 0.974 in assay [9]; -0.0296 in assay [10]; 0.479 in assay [11]; 2.21 in assay [15]; 0.534 in assay [17]. Moreover, the composite z-score in assay [18] was -0.669; in assay [19], 0.782; in assay [20], 0.21. Moreover, the z-score in [8] is 1.52 (inactive); in assay [12], 0.176 (inactive); in [13], 1.18 (inactive); in assay [14] it was 0.678 (inactive); in [16], -0.0418 (inactive).

As for `C=CC[C@H](O)c1ccc(O)c(F)c1`, the composite z-score in assay [1] was 0.226; in assay [2], -1.35; in [3] it was -0.076; in assay [4], -0.819; in [5], -1.73; in [6], -0.676. The composite z-score in assay [7] is -0.502; in [9] it was -1.39; in assay [10], 0.414; in assay [11], -0.255; in assay [15] it was -1.36; in assay [17], -0.103. The composite z-score is -0.529 in assay [18], -0.579 in assay [19] and -0.115 in [20]. In addition, the z-score in assay [8] was 1.17 (inactive); in assay [12], -0.63 (inactive); in assay [13] it was -0.722 (inactive); in [14], -1.56 (inactive); in [16], -0.53 (inactive).

In the case of `O=C1O[C@@H](c2ccccc2)[C@@H](c2ccccc2)N2[C@@H](c3ccc(OCCO)cc3)[C@]3(C(=O)Nc4ccc(C#CC5=CCCCC5)cc43)[C@@H](C(=O)Nc3nc4ccccc4s3)[C@H]12`, the composite z-score in assay [1] is -0.574; in assay [2], 0.0484; in assay [3], -0.357; in assay [4], 0.3; in assay [5] it was 0.91; in [6], 0.744. Besides, the composite z-score in assay [7] was 0.651; in assay [9], -1.06; in [10] it was -1.07; in assay [11] it was 1.56; in assay [15], 1.86; in assay [17] it was -0.673. In addition, the composite z-score in assay [18] was 1.11; in assay [19], 1.02; in assay [20], -0.0613. In addition, the z-score was 4.67 (inactive) in assay [8]; 2.22 (inactive) in assay [12]; 1.59 (inactive) in [13]; 1.57 (inactive) in [14]; -0.124 (inactive) in assay [16].
